Experimental findings from PubChem BioAssay are described below.

In experiment [1] the test system is Plasmodium falciparum Sir2 (PF13_0152, Sir2A). Put plainly: Plasmodium falciparum Sir2A binding compounds – biochemical, small-molecule microarray, 635 nm fluorescence, primary screen (AID 1098).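 Also: score merges spot fluorescence intensity with its signal-to-noise ratio.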 As to conditions: fluorescence 635 nm, higher = more signal.
A short description of experiment [2]: probe aDKK1 binding to arrayed compounds – biochemical, biotinylated probe, 635/667 nm fluorescence, primary screen (AID 1099).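 Also: score merges 667nm spot fluorescence with signal to noise across triplicate slides.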 The conditions noted are these: small-molecule microarray, higher = more signal.
Experiment [3] in a line: probe aCHRDL2 binding to arrayed compounds – biochemical, biotinylated probe, 635/667 nm fluorescence, primary screen (AID 1100). As to conditions: small-molecule microarray, higher = more signal.
The nature of experiment [4]: change in splice reporter luminescence, either direction, cell-based, HEK293, spliceosome inhibition project, primary screen (AID 1101).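 Also: HEK293 cells carrying a splicing-competent luciferase reporter gene; test concentration not given here.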 As to conditions: HEK293 splicing luciferase reporter, 24 h, higher = more signal, called active from +8 up or from −8 down. Background: In a reporter assay the amount or activity of a reporter protein is the signal.
For experiment [5], the target named is Fibroblast growth factor 10 (Homo sapiens) (UniProt O15520). Put plainly: compounds binding fibroblast growth factor 10 – biochemical, small-molecule microarray, 635 nm fluorescence, primary screen (AID 1102). The conditions noted are these: FGF10 binding, fluorescence 635 nm, higher = more signal.
Experiment [6] deals with glycogen synthase kinase-3 (GSK3A per assay name; protocol says GSK3B). Put plainly: compounds binding glycogen synthase kinase-3 – biochemical, small-molecule microarray, 635 nm fluorescence, GSK3A, primary screen (AID 1103). Also: the record names both GSK3A and GSK3B. As to conditions: fluorescence 635 nm, higher = more signal.
The target of experiment [7] is Epidermal growth factor receptor (Homo sapiens) (UniProt P00533). The experiment in a line: compounds binding epidermal growth factor receptor – biochemical, small-molecule microarray, 635 nm fluorescence, primary screen (AID 1104).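 Also: score merges 667 nm emission intensity with spot signal to noise over triplicate slides.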 The conditions noted are these: EGFR binding, higher = more signal.
For experiment [8], the target named is Follistatin-related protein 3 (Homo sapiens) (UniProt O95633). The experiment in a line: compounds binding follistatin-related protein 3 – biochemical, small-molecule microarray, 635 nm fluorescence, primary screen (AID 1105).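 Also: score merges emission near 667 nm and signal to noise per printed spot across three slides.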 As to conditions: FSTL3 binding, higher = more signal.
For experiment [9], the target named is Dickkopf-related protein 1 (Homo sapiens) (UniProt O94907). The experiment in a line: small molecules binding DKK1 protein – biochemical, small-molecule microarray, 635 nm fluorescence scan, primary screen (AID 1106).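 Also: score merges emission near 667 nm with signal to noise over three replicate slides.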 As to conditions: higher = more signal.
For experiment [10], the system named is Inhibin beta A chain (activin A). Put plainly: small molecules binding activin A – biochemical, small-molecule microarray, 635 nm fluorescence scan, primary screen (AID 1107).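 Also: mouse activin A protein probed at 4.33 µg/mL on printed slides; score merges bound-protein fluorescence near 667 nm with spot signal-to-noise.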 The conditions noted are these: INHBA, higher = more signal.
Experiment [11] has as its system Human papillomavirus type 1a protein E7 (residues 44-93). The experiment in a line: small molecules binding HPV E7 44-93 – biochemical, small-molecule microarray, residues 44-93, 635 nm fluorescence, primary screen (AID 1108).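 Also: E7 fragment applied at 1 µg/mL in TBST for 1 h at 4 C; score combines spot fluorescence with its signal to noise ratio.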 The conditions noted are these: fluorescence 635 nm, higher = more signal.
Experiment [12] is described as follows: hepatitis C replication reporter changes, two-sided – Huh7 cells, luciferase reporter, HCV replication inhibitor project, primary screen (AID 1109).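 Also: huh7 hepatoma cells harbouring a luciferase neomycin HCV replicon reporter; luciferase luminescence as measure of HCV replicon replication; test concentration not given here.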 As to conditions: Huh7 HCV replicon luciferase reporter, 48 h; higher = more signal.
Experiment [13] has as its target Left-right determination factor 2 (Homo sapiens) (UniProt O00292). The experiment in a line: small molecules binding LEFTY2 protein – biochemical, small-molecule microarray, 635 nm fluorescence scan, primary screen (AID 1110). As to conditions: higher = more signal.
In experiment [14] the target is Calmodulin-1 (Homo sapiens) (UniProt P0DP23). Put plainly: small molecules binding calmodulin-1 with EGTA – biochemical, small-molecule microarray, Cy5-labelled CALM1, profiling panel (AID 1111).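 Also: labelled calmodulin applied in Tris saline Tween buffer holding calcium plus EGTA and DTT.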 As to conditions: Cy5-CALM1 binding fluorescence, higher = more signal.
For experiment [15] the target is unchanged. Put plainly: small molecules binding Ca-loaded calmodulin-1 – biochemical, small-molecule microarray, Cy5-labelled CALM1, plus calcium, artefact control for SMM control-protein annotation, profiling panel (AID 1112).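 Also: score merges spot fluorescence with signal to noise from triplicate slides.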 The conditions noted are these: Cy5-CALM1 binding fluorescence, higher = more signal.
A short description of experiment [16]: probe aWnt5a binding to arrayed compounds – biochemical, biotinylated probe, 635/667 nm fluorescence, primary screen (AID 1113).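 Also: score merges 667 nm fluorescence intensity with signal-to-noise per printed feature.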 The conditions noted are these: small-molecule microarray, higher = more signal.
The nature of experiment [17]: probe aShh binding to arrayed compounds – biochemical, biotinylated probe, 635/667 nm fluorescence, primary screen (AID 1114).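 Also: probe is biotin-labelled aShh protein from a stem cell growth factor screen; measures binding of labelled protein to compounds printed on the slide; score merges feature fluorescence at 667 nm with signal-to-noise.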 The conditions noted are these: small-molecule microarray, higher = more signal.
A short description of experiment [18]: probe aNog binding to arrayed compounds – biochemical, biotinylated probe, 635/667 nm fluorescence, primary screen (AID 1115).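 Also: probe is biotinylated aNog protein used at 0.15 µg/mL for 1 h at 4 C; z-score combines 667 nm fluorescence of each spot with its signal to noise.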 The conditions noted are these: small-molecule microarray, higher = more signal.
Experiment [19] addresses Torsin-1A-interacting protein 1 (Homo sapiens) (UniProt Q5JTV8). Put plainly: compound microarray binding of lysate hLAP1 – cell lysate, small-molecule microarray, COS7 lysate, 635/667 nm fluorescence, primary screen (AID 1116). As to conditions: 635 nm fluorescence, higher = more signal.
Experiment [20] addresses Alpha-bungarotoxin (Bungarus multicinctus) (UniProt P60615). The experiment in a line: compounds binding labelled alpha-BTX control protein – biochemical, small-molecule microarray, Alexa647 label, 635/667 nm fluorescence, artefact control for SMM control protein annotation, profiling panel (AID 1117). The conditions noted are these: alpha-BTX-A647 binding fluorescence, higher = more signal.

Several values for one entry are separate records, joined by “and”; a condition that tells them apart may be missing. Equal entries are not always repeated. Activity calls are given as the source filed them.

Chain of Epidermal growth factor receptor (Homo sapiens) (P00533 whole entry, looked up): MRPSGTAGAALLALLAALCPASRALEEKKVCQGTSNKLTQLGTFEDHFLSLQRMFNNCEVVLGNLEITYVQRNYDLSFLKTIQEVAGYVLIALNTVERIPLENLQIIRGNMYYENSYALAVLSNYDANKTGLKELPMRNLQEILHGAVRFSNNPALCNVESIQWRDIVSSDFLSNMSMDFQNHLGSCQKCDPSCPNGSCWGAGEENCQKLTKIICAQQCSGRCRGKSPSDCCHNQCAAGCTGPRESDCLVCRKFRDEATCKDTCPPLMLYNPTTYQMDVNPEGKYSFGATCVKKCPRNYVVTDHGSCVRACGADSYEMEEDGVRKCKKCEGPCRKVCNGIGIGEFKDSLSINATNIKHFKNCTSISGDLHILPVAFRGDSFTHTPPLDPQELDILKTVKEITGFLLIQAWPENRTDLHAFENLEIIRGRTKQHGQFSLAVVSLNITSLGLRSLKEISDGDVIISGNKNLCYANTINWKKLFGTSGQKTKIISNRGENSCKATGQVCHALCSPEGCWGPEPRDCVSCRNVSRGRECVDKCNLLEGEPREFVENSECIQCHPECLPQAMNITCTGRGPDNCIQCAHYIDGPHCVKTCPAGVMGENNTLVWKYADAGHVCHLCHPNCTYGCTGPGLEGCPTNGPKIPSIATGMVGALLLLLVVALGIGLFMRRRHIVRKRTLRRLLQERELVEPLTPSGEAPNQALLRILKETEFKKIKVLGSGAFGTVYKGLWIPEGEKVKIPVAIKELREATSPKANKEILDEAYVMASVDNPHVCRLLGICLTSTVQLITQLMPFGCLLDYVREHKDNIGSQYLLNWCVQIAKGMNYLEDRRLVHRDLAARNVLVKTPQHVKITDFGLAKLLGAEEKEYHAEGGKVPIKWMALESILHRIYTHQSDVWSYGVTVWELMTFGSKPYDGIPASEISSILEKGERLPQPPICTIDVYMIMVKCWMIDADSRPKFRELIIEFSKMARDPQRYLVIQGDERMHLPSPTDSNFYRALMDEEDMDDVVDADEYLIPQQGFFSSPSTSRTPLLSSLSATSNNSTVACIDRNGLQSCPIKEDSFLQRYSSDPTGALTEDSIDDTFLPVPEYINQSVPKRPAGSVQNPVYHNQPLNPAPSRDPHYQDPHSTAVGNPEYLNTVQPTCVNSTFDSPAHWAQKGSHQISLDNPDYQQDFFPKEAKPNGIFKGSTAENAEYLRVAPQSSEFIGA
Chain of Alpha-bungarotoxin (Bungarus multicinctus) (P60615 whole entry, looked up): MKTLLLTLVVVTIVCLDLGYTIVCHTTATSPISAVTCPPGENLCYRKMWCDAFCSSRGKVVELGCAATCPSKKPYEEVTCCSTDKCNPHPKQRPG
Chain of Torsin-1A-interacting protein 1 (Homo sapiens) (Q5JTV8 whole entry, looked up): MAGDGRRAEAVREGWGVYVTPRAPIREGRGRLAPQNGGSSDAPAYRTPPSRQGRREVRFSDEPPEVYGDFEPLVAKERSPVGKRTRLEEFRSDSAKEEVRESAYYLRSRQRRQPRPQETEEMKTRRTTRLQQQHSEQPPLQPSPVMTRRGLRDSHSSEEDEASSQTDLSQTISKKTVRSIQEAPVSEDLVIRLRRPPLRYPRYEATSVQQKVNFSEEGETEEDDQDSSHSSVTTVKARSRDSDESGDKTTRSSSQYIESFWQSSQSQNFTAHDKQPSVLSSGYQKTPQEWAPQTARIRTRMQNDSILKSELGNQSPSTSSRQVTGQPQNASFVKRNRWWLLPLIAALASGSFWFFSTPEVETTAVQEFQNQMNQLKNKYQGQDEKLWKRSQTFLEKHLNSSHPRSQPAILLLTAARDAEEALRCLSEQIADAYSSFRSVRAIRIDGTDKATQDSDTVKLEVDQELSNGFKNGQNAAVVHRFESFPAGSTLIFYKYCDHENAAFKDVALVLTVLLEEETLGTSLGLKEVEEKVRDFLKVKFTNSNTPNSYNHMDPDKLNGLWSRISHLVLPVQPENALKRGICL
Chain of Fibroblast growth factor 10 (Homo sapiens) (O15520 whole entry, looked up): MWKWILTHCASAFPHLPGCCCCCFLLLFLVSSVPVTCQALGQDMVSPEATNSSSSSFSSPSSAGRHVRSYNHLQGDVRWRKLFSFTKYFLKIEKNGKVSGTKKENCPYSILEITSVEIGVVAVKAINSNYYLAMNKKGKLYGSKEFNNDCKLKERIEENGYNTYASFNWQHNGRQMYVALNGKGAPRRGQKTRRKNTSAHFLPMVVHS
Chain of Left-right determination factor 2 (Homo sapiens) (O00292 whole entry, looked up): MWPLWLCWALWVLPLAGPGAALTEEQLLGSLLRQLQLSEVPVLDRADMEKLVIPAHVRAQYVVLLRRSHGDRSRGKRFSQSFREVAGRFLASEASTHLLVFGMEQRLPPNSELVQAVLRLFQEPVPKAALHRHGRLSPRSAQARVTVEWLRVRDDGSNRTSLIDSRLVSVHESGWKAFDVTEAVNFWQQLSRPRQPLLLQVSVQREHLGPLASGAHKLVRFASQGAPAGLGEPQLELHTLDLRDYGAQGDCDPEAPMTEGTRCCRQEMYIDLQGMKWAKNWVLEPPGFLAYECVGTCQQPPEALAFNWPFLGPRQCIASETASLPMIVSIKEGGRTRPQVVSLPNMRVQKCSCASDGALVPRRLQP
Chain of Dickkopf-related protein 1 (Homo sapiens) (O94907 whole entry, looked up): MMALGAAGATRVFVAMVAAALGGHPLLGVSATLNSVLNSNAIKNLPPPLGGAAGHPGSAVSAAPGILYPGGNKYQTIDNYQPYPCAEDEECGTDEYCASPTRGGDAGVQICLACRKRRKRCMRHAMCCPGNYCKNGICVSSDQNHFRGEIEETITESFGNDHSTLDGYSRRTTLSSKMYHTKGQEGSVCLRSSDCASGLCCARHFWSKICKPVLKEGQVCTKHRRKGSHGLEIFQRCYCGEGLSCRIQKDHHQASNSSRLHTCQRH
Chain of Follistatin-related protein 3 (Homo sapiens) (O95633 whole entry, looked up): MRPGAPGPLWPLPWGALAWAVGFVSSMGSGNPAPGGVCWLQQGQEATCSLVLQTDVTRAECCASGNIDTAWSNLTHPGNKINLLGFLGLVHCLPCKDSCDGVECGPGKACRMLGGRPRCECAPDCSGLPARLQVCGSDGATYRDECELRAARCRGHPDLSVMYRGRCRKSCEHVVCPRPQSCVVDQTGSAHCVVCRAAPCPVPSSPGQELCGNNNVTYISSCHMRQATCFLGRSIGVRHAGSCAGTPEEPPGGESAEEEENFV

With `CO[C@H]1COC(=O)CC=C[C@H](C)[C@H](OC)COC(=O)[C@@H](C)COC(=O)CC=C[C@@H]1C`, the composite z-score is 0.402 and 0.0429 in [1]; -0.629 and -0.472 in [2]; -1.1 and -1.05 in experiment [3]; 0.415 and 0.242 in [5]; 0.594 and 0.65 in [6]; 0.752 and 0.715 in experiment [7]. Further, the composite z-score in experiment [8] was 0.969 and 0.59; in [9], 1.23 and 0.743; in experiment [10], 1.02 and 0.17; in experiment [11], 0.25 and -0.333; in experiment [13], 0.953 and 0.546; in experiment [14], -1.51 and -1.76. The composite z-score in [15] is -1.68 and -2.71; in experiment [16] it was -0.0172 and -0.147; in [17] it was -0.304 and 0.0899; in experiment [18], -0.194 and -0.176; in [19] it was 0.123 and -0.771; in experiment [20] it was -0.683 and -0.62. The z-score in experiment [4] is -0.0265 (inactive) and -0.282 (inactive); in experiment [12], 0.228 and 0.343.

Take `C=CCN(CCCC)C(=O)C1N(c2c(Cl)cccc2CO)C(=O)C2C(C(=O)O)C3C=CC21O3` (stereo not given): the composite z-score in experiment [1] was 0.934 and -0.194; in experiment [2] it was 0.0215 and -0.0881; in experiment [3], 1.08 and 0.748; in [5], -0.613 and -1.38; in experiment [6] it was -2.1 and -0.938; in experiment [7], -1.71 and -1.18. Also, the composite z-score in [8] was -2.37 and -1.28; in experiment [9] it was -2.46 and -2.71; in [10], -1.41 and -0.0137; in experiment [11] it was -1.84 and 0.389; in experiment [13], -3.23 and -2.18; in experiment [14] it was -0.623 and -0.783. In addition, the composite z-score in experiment [15] is 0.713 and -0.0889; in [16], -0.144 and -0.0894; in experiment [17], 0.151 and -0.279; in [18], 0.0107 and 0.242; in [19], -0.529 and -0.927; in [20] it was -0.406 and -1.31. Also, the z-score in experiment [4] was -0.786 (inactive) and -0.929 (inactive); in experiment [12], -0.325 and -0.567.

Take `C=CCN(CCCCC)C(=O)C(c1cccs1)N(C(=O)/C=C\C(=O)O)c1c(Cl)cccc1CO` (stereo not given): the composite z-score was 1.04 and 0.231 in experiment [1]; -0.0127 and -0.47 in experiment [2]; 1.15 and 0.975 in [3]; -0.85 and -2.15 in [5]; -0.612 and -1.36 in experiment [6]; -2.28 and -1.78 in experiment [7]. In addition, the composite z-score in experiment [8] is -2.13 and -1.29; in experiment [9], -3.02 and -1.77; in experiment [10], -2.25 and -3.37; in [11] it was -0.961 and -1.88; in [13] it was -3.1 and -0.775; in [14], -0.332 and -1.06. In addition, the composite z-score was 0.782 and -0.54 in experiment [15]; -0.228 and -0.348 in experiment [16]; -0.138 and -0.291 in experiment [17]; 0.509 and -0.369 in experiment [18]; 2.83 and -1.08 in experiment [19]; -2.56 and -0.725 in [20]. Besides, the z-score was 0.105 (inactive) and 1.15 (inactive) in experiment [4]; -0.651 and -0.698 in experiment [12].

As for `C[N+](C)(C)CCCCCCNC(=O)[C@H]1C[C@H]2C(=O)N[C@@H](CCCC[N+](C)(C)C)C(=O)N2[C@H]1c1ccc(O)cc1`, the composite z-score in [1] is 0.819 and 1.44; in [2], -0.359 and -0.0843; in [3], -0.304 and 0.224; in experiment [5] it was 0.508 and -0.456; in [6], -0.253 and -0.528; in experiment [7], 0.28 and -0.409. The composite z-score was 0.41 and -0.414 in [8]; 0.867 and 0.455 in experiment [9]; 0.469 and 1.16 in experiment [10]; -0.113 and 0.0498 in experiment [11]; 0.633 and -0.0601 in experiment [13]; -0.616 and -0.416 in experiment [14]. Besides, the composite z-score in experiment [15] was -0.452 and -1.03; in [16] it was -0.13 and -0.14; in [17], -0.124 and 0.0326; in experiment [18], 0.0637 and -0.303; in experiment [19], -0.0201 and -0.413; in [20] it was 1.02 and -1.54. The z-score in experiment [4] was -0.616 (inactive) and -0.146 (inactive); in experiment [12], -0.0901 and 0.0595.

With `C[C@@H]1CC[C@H]2C(=O)N3[C@@H](CC[C@@H](C)[C@@H]3c3ccc(-c4ccco4)cc3)C(=O)N2[C@H]1c1ccc(-c2ccco2)cc1`, the composite z-score in [1] was 1.22 and 1.69; in experiment [2], 0.289 and 0.596; in experiment [3] it was 0.0051 and 1.11; in [5], 0.765 and 1.37; in experiment [6], 1.32 and 1.28; in [7], 0.737 and 1.7. Further, the composite z-score in experiment [8] was 1.36 and 1.4; in experiment [9], 1.25 and 1.68; in [10], 1.01 and 1.92; in [11] it was -0.496 and 0.292; in experiment [13], 0.714 and 1.31; in experiment [14] it was 1.07 and -0.328. The composite z-score in experiment [15] is -0.355 and -1.5; in experiment [16], -0.113 and 0.0579; in experiment [17] it was 0.166 and -0.0626; in experiment [18] it was 0.274 and 0.223; in experiment [19], 1.07 and 0.704; in experiment [20] it was 1.92 and 3.43. Moreover, the z-score in experiment [4] was -0.328 (inactive) and -1.24 (inactive); in experiment [12] it was -0.207 and -0.734.
